# Source: PubChem (Broad Institute)
# Only a sample is shown.
# aSyn UTR act: Activators working through SNCA 5'UTR binding (MLPCN). alpha-synuclein 5'UTR reporter, activators screen. activity score, % (tested at 7.5 µM), hits read low. 300,000 compounds, 7.1% hits; in the data active = activity score below about -60%
# A number is an active result; – = inactive.
SMILES,aSyn UTR act
O=C(Nc1ccc([N+](=O)[O-])cc1)Nc1ccc2c(c1)OCCO2,-92
COc1ccc(NC(=O)c2cc3ccccc3o2)cc1OC,-149.7
COc1cc(/C=N/NC(=O)c2cccnc2)ccc1OCC(=O)Nc1ccccc1Cl,-73
CCN1C(=O)/C(=C\N2CCCCCC2)SC1=S,-112.0
Cc1csc(=O)n1CC(=O)OCc1cccc2ccccc12,-90.4
Cc1ccc(-c2cc3c(N=O)c4ccccc4c-3n[nH]2)cc1,–
CCc1c(C)nc2cc(-c3ccccc3)[nH]n2c1=O,-110
O=C(Nc1ccc(CN2CCOCC2)cc1)c1ccc(Cl)cc1Cl,-96
CN1CCc2c(sc(/N=C/c3cccs3)c2C(N)=O)C1,-75
Cc1ccc(C(=O)Nc2ccccc2C(=O)NC(C(=O)O)C(C)C)cc1 (configuration not stated),-69
S=C(c1ccc(-c2ccc(Cl)cc2Cl)o1)N1CCCCC1,-208
O=c1cc(COc2ccccc2[N+](=O)[O-])nc2sccn12,-83.1
CCc1ccc(OCC(=O)O/N=C(\N)c2cccnc2)cc1,-82.7
CCn1cc(Br)c(C(=O)Nc2ccc(OC)cc2)n1,-117.7
Cc1ccc(-c2nc(-c3ccccc3)no2)c(Cl)c1,–
Cc1ccc2c(c1)C1CN(C)CCC1N2C(=O)Nc1ccc(Cl)cc1 (configuration not stated),-66
Cc1cccc(C(=O)N2CCc3cc(-c4nc(NC(=O)CN5CCCC5)sc4C)ccc32)c1,-71.2
COc1ccc(OCc2cc(C(=O)N3CCN(C4CCCC4)CC3)no2)c(Cl)c1,-80
CCN(C(=O)c1cc2c(=O)n3ccccc3nc2n1C)C1CCCCC1,-74.8
CC(C)(C)NC(=O)CSc1nc(-c2ccc(F)cc2)cs1,-181
O=C(Nc1ncccc1O)c1ccc(Oc2ccccc2)cc1,-198.3
CCc1ccc2oc(-c3cc(N)ccc3Cl)nc2c1,-63
O=C(/C=C/c1ccco1)Nc1ccc(Oc2ccc(Cl)cc2)cc1,-203
CCOc1ccc2[nH]c3c(NCCCOC)ncnc3c2c1,-96
COc1ccc2c(=O)c(-c3ccc(OC)c(OC)c3)coc2c1,-97
SMILES,aSyn UTR act
Fc1ccccc1OCCSc1ncnc2nc[nH]c12,-99.9
c1ccc2cc(-c3cc4ccccn4c3)ccc2c1,-98
COc1ccc(C(=O)/C=C/c2ccc(C)cc2)c(OC(=O)c2ccc([N+](=O)[O-])cc2)c1,-87.0
CCc1ccc(Nc2ncccc2C#N)cc1,-68
Cc1ccc(OC(=O)c2ccc(S(=O)(=O)N(C)C)cc2)c(-n2nc3ccccc3n2)c1,-194.8
CCc1ccc(NCc2nc3ccccc3c(=O)[nH]2)cc1,-138
O=C(Cc1ccccn1)c1ccc(F)cc1,-64
CC1CCCCN1C(=O)C1CC(c2ccc(F)cc2)=NO1 (configuration not stated),-89
COc1ccc(-c2cc(C(=O)Nc3cccc(C(C)=O)c3)no2)cc1,-76.1
CCOC(=O)Nc1ccc(C(=O)/C=C/c2ccccc2)cc1,-69
COc1ccc(/C=C2\SC(=S)N(CCCC(=O)NNC(=O)c3ccccc3O)C2=O)cc1,–
CN(C)c1ccc(N=Nc2ccccc2C(=O)OCC(=O)N(C)c2ccccc2)cc1,-83
Nc1nc(-c2ccccc2)nc2sc3c(c12)CCCC3,-139
COc1ccc2c(c1OC)C(=O)N1c3ccccc3COC21 (configuration not stated),-140
CSc1nnc(-c2ccccc2N=Cc2c(C)[nH]n(-c3ccc4ccccc4c3)c2=O)c(=O)[nH]1,-73.4
CCOC(=O)C(CC)/C(C)=N\NC(=O)c1ccccc1O (configuration not stated),–
O=C(Nc1cccc(Br)c1)c1ccc(OC2CSC2)cc1,-198.5
N/C(=N\OC(=O)c1ccccc1Cl)c1ccccn1,–
COc1ccccc1C1=NOC(CN2C(=O)c3ccccc3S2(=O)=O)C1 (configuration not stated),-127
NC(=O)c1ccccc1OCCOc1ccc(Br)cc1,-62.9
C=CCn1c(O)c(C=Nc2ccccc2)sc1=S,-107
COc1ccc(-n2cnc3cc(NCc4cccs4)ccc32)cc1,-69.4
CCn1cnc2sc(C(=O)Nc3ccc4c(c3)OCO4)c(C)c2c1=O,-145.1
Cc1cc2ncn(C(=O)N3CCC(C)CC3)c2cc1C,-67
O=C(O)c1ccccc1CSc1nc2ccccc2o1,-114
SMILES,aSyn UTR act
O=C(COc1ccc2c(c1)OCO2)Nc1ccccc1F,-98
COC(=O)Nc1nc(-c2ccccc2)c(C(=O)c2ccccc2)s1,–
CC1CCN(c2ccc(NC(=S)NC(=O)c3ccco3)cc2)CC1,-131.8
O=C(NC1CCCCC1)c1cc(-c2ccco2)on1,-128
Cn1cccc1CNC(=O)Nc1ccc(Cl)c(Cl)c1,-212.1
Cc1ccc(C(=O)Nc2scc(-c3ccccc3)c2C(=O)O)cc1,-91.8
COc1ccc(NC(=O)Nc2cccc(Cl)c2Cl)c(OC)n1,-72
COc1cc2c(cc1OC)C(C)N(C(=O)c1cc(C)on1)CC2 (configuration not stated),–
O=C(Nc1ccccc1-c1ccccc1)c1ccc(=O)[nH]n1,-127.9
Cc1sc(NC(=O)c2ccc(=O)n(C)n2)nc1-c1ccccc1,-95.3
CCOc1ccc(OCc2ccc(C(=O)OCc3ccccn3)o2)cc1,-63.8
CC(C)(C)c1ccc(NC(=O)c2ccc(=O)[nH]n2)cc1,-101.9
Cc1cc(C(=O)COC(=O)c2ccc(Br)o2)c(C)n1C,-112
O=C(Nc1cccc(NC(=O)c2cccs2)c1)c1ccc([N+](=O)[O-])o1,-69.0
COc1cccc(/C=C2\CCC(C3CCCC3)C2=O)c1OC (configuration not stated),-163
CCN(CC)CCCNc1nc2cc(OC)c(OC)cc2c2nc(-c3ccccc3)nn12,-76.4
Cc1cc(N/N=C/c2ccccc2O)c2ccccc2n1,-113
CCCOc1ccc(/C=N/Nc2ccc(C(=O)O)cc2)c(OCCC)c1,-109
CCc1ccc(NC(=O)c2cnc3scc(C)n3c2=O)cc1,-247
c1ccc2c(-c3nc(-c4ccncc4)no3)cccc2c1,-271.7
N/C(=N\OC(=O)COc1ccc2ccccc2c1Br)c1ccccn1,-107
COc1ccc(/C=C/C(=O)Nc2ccccc2C(=O)NCC(c2ccc(OC)cc2)N(C)C)cc1 (configuration not stated),-80
O=C1/C(=N\S(=O)(=O)c2cccs2)C([n+]2cccc(Cc3ccccc3)c2)=C([O-])c2ccccc21,–
CC(CNC(=O)c1ccccc1Cl)c1ccccc1 (configuration not stated),-111
NC(=S)N/N=C/c1ccc2c(c1)OCCO2,-76.0
SMILES,aSyn UTR act
Cc1ccccc1NC(=O)Nc1nc2ccc(S(C)(=O)=O)cc2s1,-85
O=C(Cc1ccc([N+](=O)[O-])cc1)N/N=C/c1ccc([N+](=O)[O-])o1,–
CCn1c(C)nc2cc(-c3nc4n(n3)Cc3ccccc3-4)ccc21,–
Cc1cccc(-c2noc(-c3ccno3)n2)c1,-121
CCOC(=O)c1ccc(NCc2nc3ccccc3[nH]2)cc1,-149
CC(=O)OCC1OC(n2cc(F)c(=O)[nH]c2=O)C(OC(C)=O)C1OC(C)=O (configuration not stated),-181
CCCN1CCc2c(sc(NC(=S)NC(=O)c3ccccc3)c2C#N)C1,-140
O=C(Cc1ccc(Cl)cc1)Nc1ccc(Br)cc1,-67.3
Cc1[nH]c2ccc(C(=O)N3CCCCC3)cc2c1C,-111.8
CCC(=O)Nc1ccc(C(=O)OCc2ccccc2Cl)cc1,-168
O=C(CN1C(=O)S/C(=C\C=C\c2ccccc2)C1=O)N1CCOCC1,-126.3
c1ccc(-c2noc(-c3cccc4ccccc34)n2)cc1,-179.4
Cc1ccc(-n2c(C)cc(C(=O)COC(=O)c3ccc[nH]c3=O)c2C)cc1,-122
CCOc1ccc(CCNC(=O)COC(=O)c2cccc(N(C)C)c2)cc1OCC,-89.9
O=C(NC(=S)Nc1ccc(O)cc1)c1cncc(Br)c1,-71
